Laboratory results reported in PubChem BioAssay AID1527 (The Scripps Research Institute Molecular Screening Center, 2009).
The campaign covered roughly 290,000 compounds. About 2,600 (0.9%) were called active.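 Rule for the calls: active = inhibition above the mean of all tested compounds plus 3 SD, cutoff set per screening run (cut at about 7.5% in these data); inactive = the rest.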 The sample as a whole holds a higher share of actives than the screen did.

Each molecule was assayed on VIM-2 metallo-beta-lactamase (Pseudomonas aeruginosa) (assay: VIM-2 metallo-beta-lactamase inhibitors, primary screen, biochemical, epi-absorbance readout, Pseudomonas aeruginosa enzyme (AID 1527;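 note: red hydrolysis product quenches plate fluorescence so inhibitors raise well fluorescence; 0% = enzyme with DMSO and 100% = DMSO without enzyme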)). Conditions: purified VIM-2, nitrocefin hydrolysis, epi-absorbance fluorescence; at 5.6 µM; hits give high values.

inhibition, inactive:
Clc1ccc2nc(-c3ccccc3)nc(C(Cl)Cl)c2c1 -4.99%
COc1ccc2nc(/N=C(\N)NC(=O)Nc3ccccc3)nc(C)c2c1 -0.81%
Cc1cccc(C)c1NC(=O)CS(=O)CC(=O)N1CCN(c2ccccc2)CC1 (centres undefined) -3.23%
CSc1cccc(NC(=O)CN2C(=O)COc3ccc(S(=O)(=O)N4CCOCC4)cc32)c1 -1.26%
COc1ccc(OC)c(S(=O)(=O)n2c([N+](=O)[O-])cnc2C)c1 -2.01%
C=CCn1c(-c2sc(-c3ccccc3)nc2C)n[nH]c1=S -5.93%
COc1cc(-c2nnn(CC(=O)NCc3ccccc3)n2)cc(OC)c1OC -0.9%
CC(C)(C)C(=O)CN1C2=NCCN2c2ccccc21 -3.12%
Fc1ccc(-c2ccc(-c3nn4c(-c5ccco5)nnc4s3)o2)cc1 -1.72%
CCC1(C)Cc2c(sc3nc(SC)nc(N)c23)CO1 (centres undefined) -3.26%
O=C(COc1ccc2c3c(c(=O)oc2c1)CCCC3)NCC(O)c1ccccc1 (centres undefined) 6.2%
O=C(CCCCCn1c(=S)[nH]c2cc3c(cc2c1=O)OCO3)N1CCN(c2ccc(F)cc2)CC1 -4.83%
Cc1cc(=O)oc2c(C)c(OC(C)C(=O)NC3CCN(Cc4ccccc4)CC3)ccc12 (centres undefined) 2.37%
CC(Nc1nc(N2CCOCC2)nc2ccccc12)c1ccccc1 (centres undefined) -1.07%
COc1ccccc1NC(=O)c1cc(N2C(=O)C3C4CCC(C4)C3C2=O)ccc1Cl (centres undefined) -0.65%
Cn1cnnc1SCc1nnc(-c2ccccc2Br)o1 -0.36%
Cc1ccccc1-n1nc(C)c2cc(C(=O)NC3CC3)sc21 -1.43%
Cc1ccc(NS(=O)(=O)c2ccc3c(c2)NC(=O)CO3)cc1 -3.86%
CCCCn1c(-c2cccc(C)c2)nc2cc3[nH]c(=O)c(C(C)C)nc3cc21 -2.3%
CC(C)c1ccc(OCC(O)CN2CCN(c3ccccn3)CC2)cc1 (centres undefined) -3.55%
C=CCn1c(-c2ccc3[nH]c(C)c(C)c3c2)n[nH]c1=S 5.39%
CN(C)C(=O)c1coc2nc3ccccc3nc12 -2.21%
CN(C)c1cc(-c2ccc(F)cc2)oc(=O)c1Cl -0.81%
Cc1ccc(-n2c(-c3ccc(Cl)cc3)n[nH]c2=S)cc1 -3.52%
O=C(NCCCN1CCOCC1)c1ccccc1NS(=O)(=O)c1ccc(Br)cc1 -2.82%
COc1cccc2c(O)cc(=O)n(C)c12 -2.19%
O=C(/C=C/c1cccc(C(F)(F)F)c1)N1CCN(c2ccccn2)CC1 -1.71%
CN1C(=O)/C(=C\c2cc(Br)cs2)c2ccccc21 0.8%
O=C(N/C(=C\c1ccc([N+](=O)[O-])cc1)C(=O)N1CCCCC1)c1ccco1 -3.79%
Cc1cc(C)cc(N(CC(=O)NC2CCCC2)C(=O)CCC(=O)Nc2cc(C)on2)c1 -2.81%
CC(C)c1ccc2oc(=O)cc(CN3CCN(Cc4ccccc4)CC3)c2c1 -0.17%
O=C(NCC(=O)N1CCN(c2ccccc2F)CC1)c1cccs1 -3.61%
Cc1nc(/N=C(\N)NC(=O)NC2CCCCC2)nc2ccccc12 -2.89%
Cc1cc(C)c2c(n1)nn1c(-n3ccnc3)cc(C)nc21 5.51%
CCc1ccc(/C=C2\SC(N3CCOCC3)=NC2=O)cc1 -0.98%
COc1ccc(/C=N/S(=O)(=O)c2ccccc2)cc1OC 2.08%
COc1cc(/C=N/NC(=O)Cc2ccccc2)cc(OC)c1OC -1.77%
Cc1ccccc1-c1n[nH]c(=S)n1/N=C/c1ccc(-c2ccccc2Br)o1 -6.24%
CCN(CC)CCNc1ccc(Cl)cc1[N+](=O)[O-] 0.16%
Cn1c(C(=O)N2CCC(C(N)=O)CC2)cc2c(=O)n(C)c3ccccc3c21 2.96%
COc1ccc(CNc2ccc3c(c2)CCC3)cc1OC -1.76%
COc1ccc(OCC(=O)NCCS(=O)(=O)N2CCN(c3ccc(F)cc3)CC2)cc1 -1.58%
NS(=O)(=O)c1ccc(N=Nc2c(O)[nH]c3ccc(Br)cc23)cc1 -2.22%
O=C(NCCc1cccc(F)c1)C1CCCN(c2nc3ccccc3s2)C1 (centres undefined) 0.44%
O=C(NCCCN1CCOCC1)c1cc2c(s1)CCC2 -5.51%
C/C(N)=C(/C#N)C(=O)COC(=O)C1=NN(c2ccccc2)C(=O)CC1 -2.51%
COc1ccc(-c2cc(C(=O)N(C)Cc3ccc(OC)c(OC)c3OC)c3ccccc3n2)cc1OC -3.53%

inhibition, active:
CC(=O)Nc1ccc(Nc2c3ccccc3nc3ccccc23)cc1 9.49%
Oc1ccc2ccc3cccc[n+]3c2c1 34.2%
CC(Nc1nc(N2CCCC2)nc2ccccc12)c1ccccc1 (centres undefined) 10.3%
Cc1nn(C)cc1N1C(=O)c2cccc3c(N)ccc(c23)C1=O 21.7%
Cn1c(-c2sccc2OCc2cccc(C(F)(F)F)c2)n[nH]c1=S 27%
Cc1nn2c3cc(N4CCOCC4)ccc3nc2c2ccccc12 10.9%
Cc1cccn2c(=O)c3cc(C(=O)NC4CCCCC4)sc3nc12 8.99%
CNC(=O)c1cccc2nc3ccccc3nc12 12.2%
NS(=O)(=O)c1ccc(NC(=O)COC(=O)c2c3c(nc4ccccc24)/C(=C\c2ccc4c(c2)OCO4)CCC3)cc1 23.9%
CN1CCN(c2ccc(NC(=O)c3ccc4c(c3)[nH]c(=O)n4Cc3ccc(F)cc3)cc2)CC1 17.6%
COC(=O)c1c(NC(=O)c2ccc(S(=O)(=O)N3CCOCC3)cc2)sc2c1CCN(C(C)C)C2 60.3%
O=C(NC(=S)Nc1ccccc1C(=O)O)c1ccc(-c2ccc(Br)cc2)o1 19.4%
